Experimental data published in PubChem BioAssay (Tox21).
Where “and” joins values, the source holds several entries; their conditions need not be identical. Equal values may be shown once. Inconclusive results are not listed. Calls of active or inactive are those of the source. Unless noted, the call rests on the fitted dose curve; in most records, active means well fitted curve in the direction sought with a large enough effect in the repeat runs; inconclusive means weak or mixed curves; inactive means no such curve, though single readings can be large; an effect the other way counts as inactive or inconclusive.

How the values were obtained:
[1] = qHTS assay to identify small molecule agonists of H2AX - cell viability counter screen (AID 1224847; calls by dose curve; further: top concentration of the series differs between compounds; nearly all actives have a fitted effect of over 30% in size)
How it was run: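 Quantitative HTS viability measurement: CHO-K1 wild-type cells in serum (10% FBS) medium, short 3 hr drug exposure at 37C with 0.76% DMSO, CellTiter-Glo luminescent detection.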

[2] = qHTS RealTime-Glo MT Cell Viability Assay in HepG2 cells - 24 hour (AID 1224867); further: nearly all actives have a fitted effect of over 50% in size
How it was run: (§1)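 HepG2 cells were seeded at 600 cells/well together with NanoLuc luciferase and a cell-permeant prosubstrate, preincubated 5 h at 37 C/5% CO2, then pin-dosed with compounds in DMSO. Nonlytic luminescence from viable cells was read at each time point.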

[3] = A CellTox Green Cytotoxicity Assay to monitor cytotoxicity in HEK293 cells - 0 hour (AID 1224869); further: nearly all actives have a fitted effect of over 50% in size
How it was run: (§2)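 Read-out: fluorescence of a cell-impermeant cyanine dye staining DNA of dead cells, proportional to cytotoxicity. HEK293, 600 cells/well with reagent, compound (23 nL DMSO) added after 5 h; reads at 0, 8, 16, 24, 32, 40 h.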

[4] = qHTS RealTime-Glo MT Cell Viability Assay in HepG2 cells - 40 hour (AID 1224870); further: nearly all actives have a fitted effect of over 50% in size
How it was run: (§3)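 HepG2 cells mixed with RealTime-Glo MT reagents (NanoLuc plus cell-permeant prosubstrate) were seeded at 600 cells/well, incubated 5 h at 37 C/5% CO2, then pinned with compounds in DMSO; nonlytic luminescence tracked viability during 40 h treatment.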

[5] = A CellTox Green Cytotoxicity Assay to monitor cytotoxicity in HEK293 cells - 40 hour (AID 1224871); further: nearly all actives have a fitted effect of over 45% in size
How it was run: as §2

[6] = qHTS RealTime-Glo MT Cell Viability Assay in HEK293 cells - 16 hour (AID 1224872); further: top concentration of the series differs between compounds; nearly all actives have a fitted effect of over 50% in size
How it was run: (§4)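 HEK293 cells were seeded at 600 cells/well together with NanoLuc luciferase and cell-permeant prosubstrate, preincubated 5 h at 37 C/5% CO2, then given compound in DMSO by pintool. Luminescence from viable-cell prosubstrate reduction was read repeatedly over 40 h.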

[7] = qHTS RealTime-Glo MT Cell Viability Assay in HepG2 cells - 8 hour (AID 1224873); further: nearly all actives have a fitted effect of over 55% in size
How it was run: as §3

[8] = A CellTox Green Cytotoxicity Assay to monitor cytotoxicity in HEK293 cells - 24 hour (AID 1224875); further: series mostly up to about 77 µM; nearly all actives have a fitted effect of over 45% in size
How it was run: as §2

[9] = A CellTox Green Cytotoxicity Assay to monitor cytotoxicity in HepG2 cells - 16 hour (AID 1224876); further: nearly all actives have a fitted effect of over 45% in size
How it was run: (§5)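 HepG2, 600 cells/well premixed w/ CellTox Green; 5 h settle, 37 C/5% CO2; pintool cpd add (DMSO); 37 C, 40 h; fluorescence read at 0, 8, 16, 24, 32, 40 h.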

[10] = qHTS RealTime-Glo MT Cell Viability Assay in HepG2 cells - 32 hour (AID 1224877); further: nearly all actives have a fitted effect of over 55% in size
How it was run: as §1

[11] = A CellTox Green Cytotoxicity Assay to monitor cytotoxicity in HepG2 cells - 24 hour (AID 1224878); further: nearly all actives have a fitted effect of over 45% in size
How it was run: as §5

[12] = A CellTox Green Cytotoxicity Assay to monitor cytotoxicity in HepG2 cells - 40 hour (AID 1224879); further: nearly all actives have a fitted effect of over 40% in size
How it was run: as §5

[13] = qHTS RealTime-Glo MT Cell Viability Assay in HEK293 cells - 0 hour (AID 1224880)
How it was run: (§6)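 Luminescence readout at each listed time point; HEK293, 600 cells/well, RealTime-Glo MT reagent added with cells; compounds pinned (23 nL in DMSO) after 5 h at 37 C; continuous culture at 37 C.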

[14] = A CellTox Green Cytotoxicity Assay to monitor cytotoxicity in HEK293 cells - 32 hour (AID 1224881); further: nearly all actives have a fitted effect of over 40% in size
How it was run: as §2

[15] = A CellTox Green Cytotoxicity Assay to monitor cytotoxicity in HepG2 cells - 0 hour (AID 1224882); further: nearly all actives have a fitted effect of over 35% in size
How it was run: as §5

[16] = A CellTox Green Cytotoxicity Assay to monitor cytotoxicity in HepG2 cells - 32 hour (AID 1224883); further: nearly all actives have a fitted effect of over 50% in size
How it was run: as §5

[17] = qHTS RealTime-Glo MT Cell Viability Assay in HEK293 cells - 40 hour (AID 1224874); conditions: RealTime-Glo luminescence; max response: hits give low values; further: nearly all actives have a fitted effect of over 50% in size
How it was run: as §6

[18] = qHTS RealTime-Glo MT Cell Viability Assay in HEK293 cells - 32 hour (AID 1224868)
How it was run: as §4
On the % scale 0 is the no-effect control and ±100 the full control effect.

CCCC(C)=O
inactive: Potency [1] | outcome [2] | outcome [3] | outcome [4] | Potency [5] | Potency [6] | outcome [7] | Potency [8] | Potency [9] | outcome [10] | Potency [11] | Potency [12] | Potency [13] | Potency [14] | outcome [15] | Potency [16]

C#CCN(C)Cc1ccccc1
inactive: Potency [1] | outcome [2] | outcome [3] | outcome [4] | Potency [5] | Potency [6] | outcome [7] | Potency [8] | Potency [9] | outcome [10] | Potency [11] | Potency [12] | Potency [13] | Potency [14] | outcome [15] | Potency [16]

CCN(CC)c1ccc(C(=O)c2ccccc2C(=O)O)c(O)c1
inactive: Potency [1] | outcome [2] | outcome [3] | outcome [4] | Potency [5] | Potency [6] | outcome [7] | max response [17] -1.39% and 2.11% | Potency [8] | Potency [9] | outcome [10] | Potency [11] | Potency [12] | Potency [13] | Potency [14] | outcome [15] | Potency [16]

CCCCCCCCCC
inactive: Potency [1] | outcome [2] | outcome [3] | outcome [4] | Potency [5] | Potency [6] | outcome [7] | Potency [8] | Potency [9] | outcome [10] | Potency [11] | Potency [12] | Potency [13] | Potency [14] | outcome [15] | Potency [16]

CC(=O)Nc1ccccc1
inactive: Potency [1] | outcome [2] | outcome [3] | outcome [4] | Potency [5] | Potency [6] | outcome [7] | max response [17] 12.1% and 6.06% | Potency [8] | Potency [9] | outcome [10] | Potency [11] | Potency [12] | Potency [13] | Potency [14] | outcome [15] | Potency [16]

CCCCN(CCCC)CCCC
inactive: Potency [1] | outcome [2] | outcome [3] | outcome [4] | Potency [5] | Potency [6] | outcome [7] | max response [17] 6% and 4.07% | Potency [8] | Potency [9] | outcome [10] | Potency [11] | Potency [12] | Potency [13] | Potency [14] | outcome [15] | Potency [16]

O=C(O)c1cc(O)c(O)c(O)c1
inactive: Potency [1] | outcome [2] | Potency [18] | outcome [3] | outcome [4] | Potency [5] | Potency [6] | outcome [7] | Potency [8] | Potency [9] | outcome [10] | Potency [11] | Potency [12] | Potency [13] | Potency [14] | outcome [15] | Potency [16]

CCOC(=O)NNc1nncc2ccccc12
inactive: Potency [1] | outcome [2] | outcome [3] | outcome [4] | Potency [5] | Potency [6] | outcome [7] | max response [17] 3.91% and 1.02% | Potency [8] | Potency [9] | outcome [10] | Potency [11] | Potency [12] | Potency [13] | Potency [14] | outcome [15] | Potency [16]

C[Si](O[Si](C)(C)C)O[Si](C)(C)C
inactive: Potency [1] | outcome [2] | outcome [3] | outcome [4] | Potency [5] | Potency [6] | outcome [7] | max response [17] 1.67% and 1.77% | Potency [8] | Potency [9] | outcome [10] | Potency [11] | Potency [12] | Potency [13] | Potency [14] | outcome [15] | Potency [16]

CC(=O)c1ccccc1
inactive: Potency [1] | outcome [2] | outcome [3] | outcome [4] | Potency [5] | Potency [6] | outcome [7] | max response [17] 0.254% and 9.46% | Potency [8] | Potency [9] | outcome [10] | Potency [11] | Potency [12] | Potency [13] | Potency [14] | outcome [15] | Potency [16]

CC(C)c1ccc(S(=O)(=O)O)cc1
inactive: Potency [1] | outcome [2] | Potency [18] | outcome [3] | outcome [4] | Potency [5] | Potency [6] | outcome [7] | Potency [9] | outcome [10] | Potency [11] | Potency [12] | Potency [13] | Potency [14] | outcome [15] | Potency [16]

FC(F)(F)c1ccc(Cl)c(Cl)c1
inactive: Potency [1] | outcome [2] | outcome [3] | outcome [4] | Potency [5] | Potency [6] | outcome [7] | max response [17] 1.14% and 2.54% | Potency [8] | Potency [9] | outcome [10] | Potency [11] | Potency [12] | Potency [13] | Potency [14] | outcome [15] | Potency [16]

c1ccc2scnc2c1
inactive: Potency [1] | outcome [2] | outcome [3] | outcome [4] | Potency [5] | Potency [6] | outcome [7] | max response [17] 13.8% and 1.41% | Potency [8] | Potency [9] | outcome [10] | Potency [11] | Potency [12] | Potency [13] | Potency [14] | outcome [15] | Potency [16]

C=C(C)C(=O)OCCOCCOCCOC(=O)C(=C)C
inactive: Potency [1] | outcome [2] | outcome [3] | outcome [4] | Potency [5] | Potency [6] | outcome [7] | max response [17] -0.0416% and 6.25% | Potency [8] | Potency [9] | outcome [10] | Potency [11] | Potency [12] | Potency [13] | Potency [14] | outcome [15] | Potency [16]
